For assay [1], the system named is P. berghei liver stage (PbLuc). Details: species or system HepG2-A16-CD81; P. berghei luciferase sporozoite infection of hepatocytes, liver stage luminescence. The settings on record: inhibitor; for PbLuc primary screen (10uM): inhibition % (n=1): 48 h.
The subject of assay [2] is HepG2-A16-CD81 hepatocytes. On the set-up: Uninfected hepatocyte viability, CellTiter-Glo luminescence. The settings on record: cytotoxicity primary screen, inhibitor.

Molecules are shown by their SMILES.

As for `CCc1c(C)[nH]c2cc(C3CCN(Cc4cccc(F)c4)C3)nn2c1=O` (stereo not drawn) [DDD01060569], in assay [1], the “PbLuc primary screen (10uM): inhibition % (n=1)” value was found to be 77.3% and the “PbLuc primary screen (2uM): inhibition % (n=1)” value is listed as 65.74%. Further, the “HepG2 toxicity primary screen (10uM): inhibition % (n=1)” value in assay [2] was -6.43%.
For `COc1ccc(F)cc1-c1nc2c(C3CC3)[nH]n(C)c-2n1` [DDD01250494], in assay [1], the “PbLuc primary screen (10uM): inhibition % (n=1)” value is given as -12.1% and the “PbLuc primary screen (2uM): inhibition % (n=1)” value is -45.41%. For the same compound, in assay [2], the “HepG2 toxicity primary screen (10uM): inhibition % (n=1)” value is on record as -2.18%.
The like results for `COc1cc(OC)c(-c2nc3c(C4CC4)[nH]n(C)c-3n2)cc1OC` [DDD01244474] were, in that order, 41.8%, -47.16% and -5.02%.
Consider `Cc1[nH]n(-c2ccc(F)cc2)c2nnc(N)c1-2` [DDD01065623], for which, in assay [1], the “PbLuc primary screen (10uM): inhibition % (n=1)” value is listed as 46.4% and the “PbLuc primary screen (2uM): inhibition % (n=1)” value was 39.0185%. Besides, the “HepG2 toxicity primary screen (10uM): inhibition % (n=1)” value in assay [2] came to 13.6%.
The matching figures for `Cc1cc(=O)n2nc(C3CCN(C(=O)c4ccccn4)CC3)cc2[nH]1` [DDD01057174]: 7.55%, -10.49% and -3.3635%.
In the case of `Cc1[nH]n(Cc2ccc(F)cc2)c2nnc(N)c1-2` [DDD01012470], in assay [1], the “PbLuc primary screen (10uM): inhibition % (n=1)” value turned out to be 78.2% and the “PbLuc primary screen (2uM): inhibition % (n=1)” value worked out at 11.14%. Further, the “HepG2 toxicity primary screen (10uM): inhibition % (n=1)” value in assay [2] came out at 1.11%.
Turning to `Cc1[nH]n(C2CCS(=O)(=O)C2)c(=O)c1Cc1cccc(Cl)c1` (stereo not drawn) [DDD01026994], in assay [1], the “PbLuc primary screen (10uM): inhibition % (n=1)” value worked out at 28.5% and the “PbLuc primary screen (2uM): inhibition % (n=1)” value was 34.05%. Moreover, the “HepG2 toxicity primary screen (10uM): inhibition % (n=1)” value in assay [2] was -46.865%.
The matching figures for `Fc1cccc(C2=NN=CC2=C2NC(CN3CCOCC3)=NO2)c1` [DDD01244908]: 13.7%, 24.36% and -7.58%.
In the case of `CCc1c(C)nn2c(=O)cc(C3CCN(C(=O)C4CC4)C3)[nH]c12` (stereo not drawn) [DDD01057056], in assay [1], the “PbLuc primary screen (10uM): inhibition % (n=1)” value was 26.6% and the “PbLuc primary screen (2uM): inhibition % (n=1)” value was 11.53%. Moreover, in assay [2], the “HepG2 toxicity primary screen (10uM): inhibition % (n=1)” value was found to be 1.97%.
Take `CCc1c(C)nn2c(=O)cc(C3CCN(C(=O)c4cnn(C)c4)C3)[nH]c12` (stereo not drawn) [DDD01056908]: in assay [1], the “PbLuc primary screen (10uM): inhibition % (n=1)” value turned out to be 9.3875% and the “PbLuc primary screen (2uM): inhibition % (n=1)” value is listed as -18.64%. Also, in assay [2], the “HepG2 toxicity primary screen (10uM): inhibition % (n=1)” value was 4.85%.
For `COc1cc2c(cc1-c1nc3c[nH]n(C)c-3n1)OCO2` [DDD01248770], in assay [1], the “PbLuc primary screen (10uM): inhibition % (n=1)” value is listed as 28.7% and the “PbLuc primary screen (2uM): inhibition % (n=1)” value came to 21.97%. Also, the “HepG2 toxicity primary screen (10uM): inhibition % (n=1)” value in assay [2] is recorded as -8.9%.
The like results for `Cc1[nH]n(C2CCCCC2)c2nc(C(C)(C)CN3CCOCC3)nc1-2` [DDD01254749] were, in that order, -16.9%, 48.54% and -3.64%.
Consider `CCc1c(C)nn2c(=O)cc(C3CCN(C(=O)c4ccccn4)C3)[nH]c12` (stereo not drawn) [DDD01056906], for which, in assay [1], the “PbLuc primary screen (10uM): inhibition % (n=1)” value was 44.95% and the “PbLuc primary screen (2uM): inhibition % (n=1)” value is -16.2%. Moreover, the “HepG2 toxicity primary screen (10uM): inhibition % (n=1)” value in assay [2] stood at 6.7%.
Regarding `Cc1[nH]n(C2CCS(=O)(=O)C2)c(=O)c1Cc1ccccc1Cl` (stereo not drawn) [DDD01026964], in assay [1], the “PbLuc primary screen (10uM): inhibition % (n=1)” value was determined as 34.1% and the “PbLuc primary screen (2uM): inhibition % (n=1)” value is reported as -0.8948%. Besides, the “HepG2 toxicity primary screen (10uM): inhibition % (n=1)” value in assay [2] is on record as -45.665%.
The matching figures for `Cc1cccc(C2N3CCC4(CC3)c3[nH]c5ccccc5c3CCN24)n1` (stereo not drawn) [DDD01058402]: -19.7%, 38.22% and 8.06%.
In the case of `COCCC(=O)N1Cc2[nH]c3c(C)c(-c4cccs4)nn3c(=O)c2C1` [DDD01056578], in assay [1], the “PbLuc primary screen (10uM): inhibition % (n=1)” value is recorded as -5.78% and the “PbLuc primary screen (2uM): inhibition % (n=1)” value was -12.93%. Besides, in assay [2], the “HepG2 toxicity primary screen (10uM): inhibition % (n=1)” value was -1.19%.
The matching figures for `COc1ccc(-c2c(C)nn3c(N)c(C#N)nnc23)cc1` [DDD01035158]: 3.19%, -31.95% and -8.26%.
As to `CCc1cc(=O)n2nc(C3CCN(C(=O)c4cccnc4)CC3)cc2[nH]1` [DDD01057176], in assay [1], the “PbLuc primary screen (10uM): inhibition % (n=1)” value was 13.3% and the “PbLuc primary screen (2uM): inhibition % (n=1)” value is -5.593%. In assay [2], the “HepG2 toxicity primary screen (10uM): inhibition % (n=1)” value is 7.09%.
`CCn1[nH]cc2nc(-c3ccc(OC)c(COC)c3)nc1-2` [DDD01253750]: in assay [1], the “PbLuc primary screen (10uM): inhibition % (n=1)” value is recorded as -45.8% and the “PbLuc primary screen (2uM): inhibition % (n=1)” value was found to be 0.5819%. Moreover, the “HepG2 toxicity primary screen (10uM): inhibition % (n=1)” value in assay [2] came out at 6.34%.
`COCC(=O)Nc1[nH]nc2c1c(C)nn2Cc1cccc(OC)c1` [DDD01063147]: in assay [1], the “PbLuc primary screen (10uM): inhibition % (n=1)” value is -14.8% and the “PbLuc primary screen (2uM): inhibition % (n=1)” value was 27.76%. Moreover, in assay [2], the “HepG2 toxicity primary screen (10uM): inhibition % (n=1)” value is reported as -11.7%.
The like results for `CCc1c(C)nn2c(=O)cc(C3CCN(C(=O)c4ccn(C)n4)C3)[nH]c12` (stereo not drawn) [DDD01056907] were, in that order, 3.623%, -25.98% and 7.915%.
The matching figures for `CC(=O)N1CCCN(C(=O)CCOc2ccc(C(C)C)cc2)CC1` [DDD01298039]: 52.5%, 36.9515% and -13%.
Take `CC(NC(=O)CCC1=NC(=C2N=CN=N2)NO1)c1ccc(F)cc1F` (stereo not drawn) [DDD01068293]: in assay [1], the “PbLuc primary screen (10uM): inhibition % (n=1)” value turned out to be 33.4% and the “PbLuc primary screen (2uM): inhibition % (n=1)” value is -26.534%. In addition, in assay [2], the “HepG2 toxicity primary screen (10uM): inhibition % (n=1)” value was -2.05%.
Consider `CCc1c(C)[nH]c2cc(C3CCN(Cc4ccccc4F)C3)nn2c1=O` (stereo not drawn) [DDD01270117], for which, in assay [1], the “PbLuc primary screen (10uM): inhibition % (n=1)” value is on record as 85.9% and the “PbLuc primary screen (2uM): inhibition % (n=1)” value is recorded as 29.7326%. Moreover, in assay [2], the “HepG2 toxicity primary screen (10uM): inhibition % (n=1)” value is 1.7%.
In the case of `CSc1cccc(NC(=O)Nc2c(O)c3ccccc3oc2=O)c1` [DDD01037688], in assay [1], the “PbLuc primary screen (10uM): inhibition % (n=1)” value is reported as 1.86% and the “PbLuc primary screen (2uM): inhibition % (n=1)” value is recorded as 28.0462%. Also, the “HepG2 toxicity primary screen (10uM): inhibition % (n=1)” value in assay [2] is 4.45%.
As for `Cc1[nH]c2cc(C3CCN(Cc4cccc(F)c4F)C3)nn2c(=O)c1C` (stereo not drawn) [DDD01270135], in assay [1], the “PbLuc primary screen (10uM): inhibition % (n=1)” value was determined as 90.4% and the “PbLuc primary screen (2uM): inhibition % (n=1)” value is 18.8%. Also, in assay [2], the “HepG2 toxicity primary screen (10uM): inhibition % (n=1)” value is 0.333%.
